# According to ChEMBL document CHEMBL3433997, “St. Jude Leishmania screening dataset” (2016):
# Experiments:
# Type in all cases: functional
# [1] = target: Solute carrier family 2, facilitated glucose transporter member 1 (Homo sapiens) (UniProt P11166); assay: ST_JUDE_LEISH: Cytotoxicity at 2uM final concentration against transgenic Leishmania Mexicana promastigotes LmGLUT1 that are glucose transport deficient and complemented with the human glucose transporter GLUT1. Activity is measured by DNA content using SYBR green in vitro
# Sequence of Solute carrier family 2, facilitated glucose transporter member 1 (Homo sapiens) (P11166 whole entry): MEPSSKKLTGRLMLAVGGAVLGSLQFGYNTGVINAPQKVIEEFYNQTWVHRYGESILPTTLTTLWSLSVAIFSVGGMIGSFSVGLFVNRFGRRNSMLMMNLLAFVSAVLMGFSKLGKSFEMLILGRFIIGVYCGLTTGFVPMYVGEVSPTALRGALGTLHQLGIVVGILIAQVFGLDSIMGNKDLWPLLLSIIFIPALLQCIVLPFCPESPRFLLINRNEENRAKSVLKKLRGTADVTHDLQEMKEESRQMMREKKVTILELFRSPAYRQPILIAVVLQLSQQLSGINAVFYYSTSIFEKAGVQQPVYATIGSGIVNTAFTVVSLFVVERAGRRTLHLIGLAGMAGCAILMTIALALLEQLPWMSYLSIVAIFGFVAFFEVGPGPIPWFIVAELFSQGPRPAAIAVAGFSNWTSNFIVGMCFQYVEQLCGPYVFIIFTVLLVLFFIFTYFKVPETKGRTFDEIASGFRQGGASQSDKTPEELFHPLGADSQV
# [2] = target: Hexose transporter 1 (Plasmodium falciparum) (UniProt O97467); assay: ST_JUDE_LEISH: Cytotoxicity at 2uM final concentration against transgenic Leishmania Mexicana promastigotes LmPfHT that are glucose transport deficient and complemented with the Plasmodium falciparum hexose transporter. Activity is measured by DNA content using SYBR green in vitro
# [3] = target: Glucose transporter (Leishmania mexicana) (UniProt O61059); assay: ST_JUDE_LEISH: Cytotoxicity at 2uM final concentration against transgenic Leishmania Mexicana promastigotes LmGT2 that are glucose transport deficient and complemented with the L. Mexicana glucose transporter 2. Activity is measured by DNA content using SYBR green in vitro
SMILES,inhibition [1] [%],inhibition [2] [%],inhibition [3] [%]
COc1cc2c(cc1S(=O)(=O)c1ccc(NC(=O)c3cccc(C(F)(F)F)c3)cc1)CCN(C)CC2,1.16,0.62,1.88
COc1ccc(NC(=O)N2CCc3ccc(OCCN(C(C)C)C(C)C)cc32)cc1C(F)(F)F,7.93,7.33,5.73
O=C(Nc1ccc(C(=O)Oc2cccc3ccccc23)cc1)N[C@@H](Cc1ccc(O)cc1)C(=O)NC1CCN(Cc2ccc(O)cc2)C1 (some centres undefined),20.6,17.7,17.4
N=C(N)Nc1ccc(OCCCCCOc2ccc(NC(=N)N)cc2Br)c(Br)c1,4.63,1.79,0.79
CCc1cccc(NC(=O)/C=C/c2ccc3c(c2)CN(C)CC3)c1,4.53,2.31,10.2
CCN(CCCNc1nc(=S)[nH]c2cc(OC)c(OC)cc12)c1ccccc1,-0.4,-1.25,-4.13
COc1ccc(NC(=O)Nc2ccc(-c3ccccc3)cc2Cl)cc1N1CCN(C)CC1,12,11.8,3.58
c1ccc(C2CCC(N3CCC(N4CCN(c5ccccc5)CC4)CC3)CC2)cc1 (centres undefined),5.35,7.92,8.3
Cc1ccc(CNC(=O)[C@H](Cc2ccccc2)Nc2ccnc(NCC3CCCCC3)n2)cc1,7.85,4.83,3.01
CC(C)NCc1cccc(-c2cccc(-c3nc4ccccc4[nH]3)c2)c1,-1.73,0.59,-1.69
C#CCNCc1ccc(-c2cccc(-c3nc4cccc(C)c4[nH]3)c2)cc1,6.77,4.1,3.18
COc1ccc(Nc2cc(C)c3cc(NC(=O)c4ccncc4)ccc3n2)cc1,0.86,2.43,0.74
O=C1COC2(CN1CC1CCN(Cc3ccc(O)c(Cl)c3)C1)c1ccccc1-c1ccccc12 (centres undefined),-0.03,-0.11,-0.34
CN1CCN(CCCN(Cc2csc(-c3ccc(CNCc4ccccc4)cc3)n2)C(=O)Nc2ccc3ccccc3c2)CC1,2.94,4.46,0.42
CNCCNCc1ccc(-c2ccc(-c3nc4cc(F)ccc4[nH]3)s2)cc1,9.52,7.79,8.77
CCCN1CCN(Cc2ccc(C(=O)Nc3ccc(Cl)cc3)cc2)CC1,5.31,4.24,4.34
Cc1cc(-c2ccc(CNC3CCN(C)CC3)cc2)ccc1S(=O)(=O)NCc1ccccc1,3.29,3.32,1.14
O=C(NCc1ccccc1)NC(CCCN1CCC(Oc2cccc(Cl)c2)CC1)c1ccc(Cl)c(Cl)c1 (centres undefined),2.71,-0.32,-0.18
O=C(/C=C/c1ccc(Cl)c(Cl)c1)NCCCCCN1CCC(NC(=O)Nc2cc(F)ccc2F)CC1,2.34,2.81,6.16
O=C(c1cc(-c2ccco2)n[nH]1)N1CCN(S(=O)(=O)c2ccc(Cl)cc2)CC1,-0.38,-0.62,-1.09
Cc1cc(Nc2ccc(O)cc2)nc2cccc(O)c12,2.06,0.79,3.84
CCNC(=O)Nc1cccc(-c2cccc(-c3nc4cccc(C)c4[nH]3)c2)c1,4.32,2.2,3.06
COc1ccc(NC(C)C(=O)Nc2ccc(Br)cc2)cc1S(=O)(=O)N1CCCCC1 (centres undefined),-1,1.34,1.93
Cc1cnc(-c2ccc(NC(=O)c3coc4ccc(N5CC(C)N(C)C(C)C5)cc34)cc2)o1 (centres undefined),-0.6,1.55,0.74

SMILES,inhibition [1] [%],inhibition [2] [%],inhibition [3] [%]
Clc1ccc(-c2cnc3ccc(NCCc4cccnc4)nn23)cc1,1.24,-1.47,0.12
COc1ccccc1CNc1ncc(-c2ccsc2)c(-c2nccs2)n1,0.14,0.8,-0.05
CC(C)(C)c1cc(C(=O)N2CCC(c3ccccn3)CC2)n(Cc2ccccc2)n1,0.22,1.08,-0.6
O=C(CCN1CCCCC1)Nc1ccc(Nc2nccc(NCC(O)c3ccccc3)n2)cc1 (centres undefined),-1.33,-1.09,-2.39
COc1cc2nc(C)nc(Nc3ccc(Cc4ccccc4)cc3)c2cc1OC,4.72,5.93,3.99
COc1ccc2nc(N=C3NC4(c5ccccc5)NC(=Nc5nc6ccc(OC)cc6[nH]5)NC4(c4ccccc4)N3)[nH]c2c1 (centres undefined),-1.9,-0.84,-0.87
COc1ccc2ccc(F)c(CCN3CCC(NCc4cc5c(cn4)OCCO5)CC3)c2n1,8.37,14,22.4
O=C(Nc1cccc(C(F)(F)F)c1)Nc1ccc(F)c([N+](=O)[O-])c1,2.84,3.09,-0.74
CN1CCN(CCCN(Cc2cccc(-c3cccc(CNC4CCCC4)c3)c2)C(=O)CCC2CCCC2)CC1,-0.12,-0.45,0.45
N#Cc1ccc(CN2CCC(NC(=O)c3ccc(-c4nnc(-c5cccc6ccccc56)o4)cc3)CC2)cc1,4.73,2.48,-1.38
N=C(N)Nc1cccc(NC(=O)Nc2cccc(NC(=N)N)c2)c1,6.92,4.83,3.86
O=C(O)C1Cc2c([nH]c3ccccc23)C(c2ccc(Cl)cc2Cl)N1 (centres undefined),3.99,2.22,4.37
O=C(Nc1ccnc(-c2cccnc2)n1)c1cc(C(F)(F)F)cc(C(F)(F)F)c1,-1.69,0.27,-3.85
CCc1ccc(CN2CCC(CNC(=O)c3cc(-c4ccccc4Cl)cs3)C2)cc1 (centres undefined),7.86,8.8,10.8
Cc1ccc2c(-c3ccc([N+](=O)[O-])o3)cc(C)nc2c1,54.3,46.4,7.05
CCCCc1cc(NCC)nc(Nc2ccc(OC)cc2)n1,20.3,10.1,5.43
CC1(C)NC(N)=NC(=N)N1OCC1CCCCC1,-0.1,1.24,0.75
CC(C)COc1ccc(Cl)cc1Cc1ccc(-c2nc3c(F)cccc3[nH]2)o1,0.36,0.7,2.89
Cc1cccc(NC(=O)Nc2cccc(-c3ccc(-c4nc5cc(C(F)(F)F)ccc5[nH]4)cc3)c2)c1,5.86,2.01,1.66
O=C(c1cc(-c2ccco2)n[nH]1)N1CCN(S(=O)(=O)c2ccc(Br)cc2)CC1,10.8,10.2,7.48
CN(C)CCNCc1ccc(-c2cccc(-c3nc4ccccc4[nH]3)c2)cc1,10.5,8.93,8.27
CON(CCCN(C)C)C(=N)N,0.55,2.02,0.26
Cc1cc(N2CCC(C)CC2)nc2cc(O)ccc12,1,0.44,0.89
COc1cc2nc(N3CCC(CNC(=O)c4ccc(-c5ccc(-c6noc(C)n6)cc5C)cc4)CC3)nc(N)c2cc1OC,8.2,7.8,5.29
